Holding throughout (assay): Euclidean distance of Cell Painting phenotypic profile (signed KS, 77 features) to DMSO centroid (dimensionless distance); 5 or 10 uM (library dependent); higher = stronger phenotypic change vs DMSO (phenoactivity)
Common to all, as to details: 48 h

One assay deals with 786-O. In short, it runs like this:
(§1)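 Five cancer lines, together with a healthy fibroblast line, received library compounds for 48 h at a library-dependent 10 or 5 uM and 0.1% DMSO final. Harmony then derived 77 features from confocal 20X images (9 fields/well) of the stained cells, scoring each as a signed Kolmogorov-Smirnov statistic against same-plate vehicle wells. After plate-position correction, correlation weighting and replicate averaging at the top dose, phenoactivity was taken as each profile's Euclidean distance to the median vehicle profile.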

In the next assay the test system is A549. In short, it runs like this:
as §1

The test system of the next assay is DU145. In short, it runs like this:
as §1

Another assay concerns FB. The procedure, abridged: as §1
For another assay, the system named is HEPG2. The procedure, abridged:
as §1

In another assay the test system is OVCAR4. In short, it runs like this:
as §1

Structures can show the parent of a compound that is named as a salt.

On to `NCCS` [Cysteamine HCl], for which the Euclidean distance was 0.86 with 786-O; 0.424 with A549; 0.624 with DU145; 1.02 in the assay on FB; 0.897 with HEPG2; 1.07 with OVCAR4.

As to `CCCCCCc1ccc(O)cc1O` [Hexylresorcinol], the Euclidean distance in the assay with 786-O was determined as 1.35; with A549 it was 0.943; with DU145, 0.978; in the assay with FB, 0.936; in the assay on HEPG2 it was 1.32; in the assay with OVCAR4, 1.16.

For the compound `CCOC(=O)C(C)(C)Oc1ccc(Cl)cc1` [Clofibrate], the Euclidean distance in the assay on 786-O came out at 0.866; in the assay on A549, 0.429; in the assay on DU145, 1.7; in the assay on FB it was 1.41; in the assay on HEPG2 it was 0.393; in the assay with OVCAR4, 0.939.

Take `O=C(Nc1c[nH]nc1-c1nc2ccc(CN3CCOCC3)cc2[nH]1)NC1CC1`: the Euclidean distance in the assay with 786-O was 3.05; with A549, 3.01; in the assay with DU145 it was 3; with FB, 2.87; in the assay on HEPG2 it was 2.74; in the assay with OVCAR4, 2.7.

For the compound `CN1CCC[C@@H]1CCO[C@](C)(c1ccccc1)c1ccc(Cl)cc1` [Clemastine Fumarate], the Euclidean distance in the assay with 786-O was 1.5; with A549 it was 1.22; in the assay with DU145, 1.59; with FB it was 1.96; with HEPG2, 2.11; in the assay on OVCAR4, 1.18.

Consider `OC(c1ccccc1)(c1ccccc1)C12CC[N+](CCOCc3ccccc3)(CC1)CC2` [Umeclidinium bromide], for which the Euclidean distance in the assay on 786-O was found to be 0.834; with A549, 1.43; in the assay on DU145, 0.97; with FB it was 1.27; with HEPG2, 0.7; in the assay on OVCAR4, 1.64.

In the case of `CC(C)(CO)[C@@H](O)C(=O)NCCC(=O)O` [D-Pantothenate Sodium], the Euclidean distance was found to be 1.18 in the assay with 786-O; 0.904 in the assay with A549; 1.05 in the assay on DU145; 1.15 with FB; 0.523 with HEPG2; 1.33 in the assay with OVCAR4.

As to `O=C(Nc1cccc(Cl)c1)c1ccccn1`, the Euclidean distance in the assay on 786-O was 1.22; with A549, 0.467; in the assay with DU145, 0.841; with FB it was 0.785; in the assay on HEPG2 it was 0.522; with OVCAR4, 0.899.

For `CC(C)(S)[C@@H](N)C(=O)O` [Penicillamine], the Euclidean distance is 1.02 in the assay on 786-O; 1.29 with A549; 0.756 in the assay on DU145; 1.13 in the assay on FB; 1.02 with HEPG2; 1.22 with OVCAR4.

In the case of `COc1ccc(CN(CCN(C)C)c2ncccn2)cc1` [Thonzylamine], the Euclidean distance in the assay with 786-O is 1.16; with A549 it was 1.66; in the assay on DU145, 1.32; in the assay with FB it was 1.44; in the assay with HEPG2 it was 0.672; with OVCAR4, 1.89.

As for `CN1CC2c3ccccc3Oc3ccc(Cl)cc3C2C1` (stereo not drawn) [Asenapine maleate], the Euclidean distance in the assay with 786-O worked out at 1.69; in the assay with A549 it was 0.991; in the assay with DU145, 2.6; in the assay with FB, 1.59; in the assay with HEPG2, 1.28; with OVCAR4 it was 1.51.

As to `CC[N+](C)(C)c1cccc(O)c1` [Edrophonium chloride], the Euclidean distance was 0.852 in the assay on 786-O; 0.865 in the assay with A549; 0.738 in the assay on DU145; 0.728 with FB; 0.598 in the assay with HEPG2; 0.943 in the assay on OVCAR4.

In the case of `O=C(c1ccc(F)c(F)c1Nc1ccc(I)cc1F)N1CC(O)([C@@H]2CCCCN2)C1` [Cobimetinib (GDC-0973. RG7420)], the Euclidean distance with 786-O was found to be 2.92; in the assay on A549 it was 2.56; in the assay on DU145 it was 3.23; in the assay on FB, 4.08; in the assay with HEPG2, 5.18; in the assay on OVCAR4, 2.85.

`C[C@@H](O[C@H]1OCCN(Cc2n[nH]c(=O)[nH]2)[C@H]1c1ccc(F)cc1)c1cc(C(F)(F)F)cc(C(F)(F)F)c1` [Aprepitant]: the Euclidean distance was found to be 1.15 with 786-O; 1.83 in the assay with A549; 0.905 in the assay on DU145; 1.05 in the assay with FB; 1.43 with HEPG2; 1.3 in the assay on OVCAR4.

As for `CN1C(CCl)Nc2cc(Cl)c(S(N)(=O)=O)cc2S1(=O)=O` (stereo not drawn) [Methyclothiazide], the Euclidean distance in the assay on 786-O was found to be 1.01; in the assay with A549 it was 0.722; with DU145, 0.72; with FB, 0.776; with HEPG2, 0.485; with OVCAR4, 1.52.

For the compound `CCn1cc(-c2ccnc3[nH]c(-c4cccc(CN(C)C)c4)cc23)c(-c2ccc(NC(=O)N(C)C)cc2)n1`, the Euclidean distance worked out at 2.56 with 786-O; 2.73 in the assay with A549; 2.29 in the assay on DU145; 3.38 in the assay on FB; 2.7 with HEPG2; 2.8 with OVCAR4.

Consider `COc1ccc2cc([C@H](C)C(=O)O)ccc2c1` [Naproxen Sodium], for which the Euclidean distance in the assay with 786-O turned out to be 1.02; in the assay on A549, 0.936; in the assay with DU145, 0.948; in the assay on FB, 0.856; in the assay on HEPG2, 0.593; in the assay with OVCAR4, 0.977.

As to `O=C(O)Cc1cc(I)c(Oc2ccc(O)c(I)c2)c(I)c1` [Tiratricol], the Euclidean distance in the assay on 786-O was 0.855; with A549, 0.554; in the assay on DU145, 0.644; in the assay with FB it was 0.597; with HEPG2, 0.536; in the assay on OVCAR4 it was 0.847.

`CCN(CC)CC(=O)Nc1c(C)cccc1C` [Lidocaine hydrochloride]: the Euclidean distance stood at 0.709 in the assay on 786-O; 0.8 with A549; 0.919 with DU145; 0.862 in the assay on FB; 0.656 with HEPG2; 1.35 with OVCAR4.

Turning to `CCc1cc2c(cc1N1CCC(N3CCOCC3)CC1)C(C)(C)c1[nH]c3cc(C#N)ccc3c1C2=O`, the Euclidean distance turned out to be 1.54 in the assay on 786-O; 2.54 with A549; 0.905 with DU145; 1.15 in the assay on FB; 0.968 in the assay with HEPG2; 1.01 in the assay with OVCAR4.

On to `Cc1noc(NS(=O)(=O)c2ccc(N)cc2)c1C` [Sulfisoxazole], for which the Euclidean distance in the assay with 786-O was determined as 1.32; in the assay on A549, 0.853; in the assay with DU145, 1.02; in the assay with FB, 0.984; with HEPG2, 0.555; in the assay on OVCAR4 it was 1.26.

For the compound `COc1cc2c(cc1O)CC[C@@H]1[C@@H]2CC[C@]2(C)[C@@H](O)CC[C@@H]12` [2-Methoxyestradiol (2-MeOE2)], the Euclidean distance in the assay with 786-O came out at 2.47; in the assay on A549, 2.67; in the assay with DU145, 2.66; in the assay on FB, 2.05; with HEPG2 it was 2.07; in the assay with OVCAR4 it was 2.42.

With `CC(=O)O[C@H]1C(=O)[C@@]2(C)[C@H]([C@H](OC(=O)c3ccccc3)[C@]3(O)C[C@H](OC(=O)[C@H](O)[C@@H](NC(=O)c4ccccc4)c4ccccc4)C(C)=C1C3(C)C)[C@]1(OC(C)=O)CO[C@@H]1C[C@@H]2O` [Paclitaxel], the Euclidean distance in the assay on 786-O is 3.07; in the assay with A549, 2.6; with DU145, 4.23; with FB, 2.69; in the assay on HEPG2 it was 2.08; in the assay with OVCAR4 it was 2.73.

For the origin of these results see the supplement of paper PMC10127200.
